According to PubChem BioAssay (Tox21):
Results filed as inconclusive are left out. Where a call stands in place of a potency, no number is given. Active and inactive are the calls of the source. Calls come from the whole dose curve; as a rule, active = well fitted inhibition curve with a large enough effect in the repeat runs; inconclusive = weak or mixed curves; inactive = no such curve, though single readings can be large or run the other way.

Biological target: Cytochrome P450 2C9 (Homo sapiens) (UniProt P11712)
Sequence (P11712 whole entry, looked up): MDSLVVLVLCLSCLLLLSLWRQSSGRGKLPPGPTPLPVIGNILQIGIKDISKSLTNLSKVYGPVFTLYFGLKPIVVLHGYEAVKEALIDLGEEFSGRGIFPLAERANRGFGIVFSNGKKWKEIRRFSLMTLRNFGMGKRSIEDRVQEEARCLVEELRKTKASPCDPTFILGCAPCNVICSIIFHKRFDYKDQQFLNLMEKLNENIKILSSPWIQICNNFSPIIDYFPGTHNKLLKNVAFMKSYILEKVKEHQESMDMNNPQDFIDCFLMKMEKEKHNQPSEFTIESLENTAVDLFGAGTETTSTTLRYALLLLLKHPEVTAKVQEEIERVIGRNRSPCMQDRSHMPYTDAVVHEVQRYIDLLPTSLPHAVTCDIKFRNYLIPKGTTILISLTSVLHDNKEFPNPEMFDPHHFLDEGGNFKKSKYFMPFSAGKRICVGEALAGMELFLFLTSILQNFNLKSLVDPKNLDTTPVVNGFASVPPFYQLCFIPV
Assay: Cytochrome P450 Family 2 Subfamily C Member 9 (CYP2C9) small molecule antagonists: luciferase reporter qHTS assay (AID 1671198); note: nearly all actives have a fitted effect of over 50% in size
Conditions: P450-Glo CYP2C9 enzyme assay, luciferin luminescence; series mostly up to 115 µM
Description: U.S. Tox21 Program National Center for Advancing Translational Sciences [NCATS] U.S. Environmental Protection Agency [EPA] National Institutes of Environmental Health Sciences [NIEHS] National Toxicology Program [NTP] U.S. Food and Drug Administration [FDA] Tox21 Assay Overview: Cytochrome P450 (CYP) enzymes are membrane-bound hemeproteins that play a key role in metabolism of drugs and xenobiotics. Evaluation of the effect of chemicals on CYP isozymes is useful to minimize the adverse drug reactions and toxicities in drug development process. Tox21 chemicals were tested for their effect on CYP enzyme activities by using P450-Glo (TM) screening systems (Promega Corporation, Madison, WI). These systems provide a luminescent method containing proluciferin substrates and are converted to luciferin products by CYP isozymes. The luciferin products formed are detected with a luciferin detection reagent, and the amount of light produced is proportional to CYP activity. P450-Glo (TM) CYP2C9 screening system (Catalog. No. V9790) was used to detect the compounds that interfere in CYP2C9 activity.
Tox21 Assay Protocol Summary: Two ul of enzyme-substrate mix was dispensed into medium binding white/solid 1536-well plates (Greiner Bio-One North America Inc., Monroe, NC) using a BioRaptr Flying Reagent Dispenser (FRD, Beckman Coulter, Brea, CA). […] The assay plates were incubated at room temperature for 10 min. Then 2 ul of NADPH regeneration solution was added to each well of the assay plates using an FRD and incubated at 37C for 1 h. The reaction was stopped by adding 4 ul of detection reagent using an FRD and after 20 min incubation at room temperature the luminescence signal was measured using a ViewLux plate reader (Perkin Elmer, Shelton, CT). Data were expressed as relative luminescence units.
Potency is the fitted concentration of half-maximal effect.

| SMILES | Potency |
| --- | --- |
| CC(C)(C)C(=O)c1ccccc1 | inactive |
| C[C@H]1[C@H](NC(=O)/C(=N/OC(C)(C)C(=O)O)c2csc(N)n2)C(=O)N1S(=O)(=O)O (stereo in doubt) | inactive |
| CCNS(=O)(=O)c1ccc(C)cc1 | inactive |
| Nc1ccn([C@@H]2O[C@H](CO)[C@@H](O)C2O)c(=O)n1 (stereo not given in full) | inactive |
| C[N+](C)(CCOc1ccccc1)Cc1cccs1 | inactive |
| CC(C)(C)OC(=O)c1cccc(N)c1 | 32.6 µM (active) |
| CN(C)CCN(C)CCN(C)C | inactive |
| CC(=O)O[C@@]12CO[C@@H]1C[C@H](O)[C@@]1(C)C(=O)[C@H](O)C3=C(C)[C@@H](OC(=O)[C@H](O)[C@@H](NC(=O)OC(C)(C)C)c4ccccc4)C[C@@](O)([C@@H](OC(=O)c4ccccc4)[C@H]21)C3(C)C | inactive |
| C=COCC1CCC(COC=C)CC1 (stereo not given) | inactive |
| CCCCCCCCCC[N+](C)(C)[O-] | inactive |
| C[N+](C)(C)CCCCCCCCCC[N+](C)(C)C | inactive |
| O=C(O)CCCC[P+](c1ccccc1)(c1ccccc1)c1ccccc1 | inactive |
| C=CCCCCCCCCC(=O)OCC | inactive |
| CN(C)C(=O)Oc1ccc[n+](C)c1 | inactive |
| CCCCN(CCC(=O)OCC)C(C)=O | inactive |
| CC(C)CC(C)(N)C#N (stereo not given) | inactive |
| NCCCC[C@H](N[C@@H](CCc1ccccc1)C(=O)O)C(=O)N1CCC[C@H]1C(=O)O | inactive |
| O=C(O)CCSCCC(=O)O | inactive |
| COCCOC[C@H](CC1(C(=O)NC2CCC(C(=O)O)CC2)CCCC1)C(=O)Oc1ccc2c(c1)CCC2 (stereo not given in full) | inactive |
| CCCCS(=O)(=O)N[C@@H](Cc1ccc(OCCCCC2CCNCC2)cc1)C(=O)O | inactive |

| SMILES | Potency |
| --- | --- |
| O=S(=O)(O)c1cccc(S(=O)(=O)O)c1 | inactive |
| C[N+]12CCC(CC1)C(OC(=O)C(O)(c1ccccc1)c1ccccc1)C2 (stereo not given) | inactive |
| O=[N+]([O-])c1ccc(/C=N\O)o1 | inactive |
| CC(=O)Nc1ccc(OCC(O)CNC(C)C)cc1 (stereo not given) | inactive |
| Cc1nc(C2CCCCC2)c(-c2ccc(S(N)(=O)=O)c(F)c2)o1 | 3.47 µM (active) |
| O=C(CO)[C@@H](O)[C@H](O)[C@@H](O)CO | inactive |
| COC(=O)Nc1ccc(Cl)c(Cl)c1 | 70.6 µM (active) |
| Cc1ccc(C(=O)Nc2ccc(S(=O)(=O)O)c3cc(S(=O)(=O)O)cc(S(=O)(=O)O)c23)cc1NC(=O)c1cccc(NC(=O)Nc2cccc(C(=O)Nc3cc(C(=O)Nc4ccc(S(=O)(=O)O)c5cc(S(=O)(=O)O)cc(S(=O)(=O)O)c45)ccc3C)c2)c1 | inactive |
| Nc1c2c(nc3c1CCC3)CCCC2 | inactive |
| CC(C)C1CCC(O)CC1 (stereo not given) | inactive |
| CC(=O)Oc1cccc(C)c1 | inactive |
| CCOC(=O)COc1cc(-n2ncc(C(F)(F)F)c(C)c2=O)c(F)cc1Cl | 31.7 µM (active) |
| CO[Si](C)(OC)c1ccccc1 | 35.6 µM (active) |
| CN1[C@@H]2CC[C@H]1CC(OC(=O)C(O)c1ccccc1)C2 (stereo not given in full) | inactive |
| CN(C)CCCN(C)CCCN(C)C | inactive |
| CC(C)=CCC/C(C)=C/C#N | inactive |
| CO[C@@]1(NC(=O)C(C(=O)O)c2ccc(O)cc2)C(=O)N2C(C(=O)O)=C(CSc3nnnn3C)CO[C@@H]21 (stereo not given in full) | inactive |
| COc1cc(C(=O)NCc2ccc(OCCN(C)C)cc2)cc(OC)c1OC | inactive |
| NC(=O)NC1N=C([O][Al])NC1=O (stereo not given) | inactive |
| Cc1ccc(-c2ncc(Cl)cc2-c2ccc(S(C)(=O)=O)cc2)cn1 | 17.4 µM (active) |
